Results on 104 compounds are retold here after PubChem BioAssay AID2553 (Johns Hopkins Ion Channel Center, 2010).

In all, about 310,000 compounds went through this assay and about 3,300 (1.1%) were called active.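 The calls were made as follows: active = B-score under library mean minus 3 SD, initial fluorescence not abnormally high, positive integrated signal ratio; inactive = the rest.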 The list comes from a sample in which actives are over-represented; it also holds similar structures and randomly drawn compounds.

For the test, the target named is Short transient receptor potential channel 6 (Mus musculus) (UniProt Q61143). The test can be described thus: mouse TRPC6 channel inhibitors, primary screen, cell-based, HEK293, membrane potential dye (AID 2553).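 As to B-score: B-score derived from integrated fluorescence ratio over the kinetic read; more negative B-score means stronger inhibition of depolarization.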 Conditions: ACh-evoked depolarization, at 10 µM; active compounds read low.
Chain of Short transient receptor potential channel 6 (Mus musculus) (Q61143 whole entry, looked up): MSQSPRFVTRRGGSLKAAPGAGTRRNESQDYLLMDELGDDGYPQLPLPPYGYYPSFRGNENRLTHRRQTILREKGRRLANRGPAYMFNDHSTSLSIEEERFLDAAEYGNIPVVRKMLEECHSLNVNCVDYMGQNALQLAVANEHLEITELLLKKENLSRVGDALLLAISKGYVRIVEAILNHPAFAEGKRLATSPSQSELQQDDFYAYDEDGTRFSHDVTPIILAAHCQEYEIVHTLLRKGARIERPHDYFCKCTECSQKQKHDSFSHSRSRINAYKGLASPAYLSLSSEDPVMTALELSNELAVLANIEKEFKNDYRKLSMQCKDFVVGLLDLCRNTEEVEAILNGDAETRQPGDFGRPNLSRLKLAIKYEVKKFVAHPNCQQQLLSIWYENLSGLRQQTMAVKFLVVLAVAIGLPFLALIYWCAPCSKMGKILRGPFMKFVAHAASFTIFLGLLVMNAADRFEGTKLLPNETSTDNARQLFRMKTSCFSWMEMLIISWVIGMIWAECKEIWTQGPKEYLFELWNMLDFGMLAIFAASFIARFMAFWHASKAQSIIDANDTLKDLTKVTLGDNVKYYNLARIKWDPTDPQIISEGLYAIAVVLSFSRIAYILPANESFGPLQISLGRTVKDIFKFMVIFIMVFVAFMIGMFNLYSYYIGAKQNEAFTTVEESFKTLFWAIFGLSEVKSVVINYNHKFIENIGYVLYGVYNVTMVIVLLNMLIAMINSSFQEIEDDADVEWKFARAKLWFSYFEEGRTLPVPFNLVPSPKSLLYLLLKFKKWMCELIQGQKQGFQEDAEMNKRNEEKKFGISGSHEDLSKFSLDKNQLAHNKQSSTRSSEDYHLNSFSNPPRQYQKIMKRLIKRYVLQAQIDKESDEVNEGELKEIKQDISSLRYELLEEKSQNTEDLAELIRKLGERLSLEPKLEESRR
As to `Cc1cccc(NC(=S)Nc2ccc(Br)cc2)c1`, the B-score result was “inactive”.

Take `Cc1ccn(CC(=O)N2N=C(C(F)F)CC2(O)C(F)F)n1` (centres undefined): the B-score result is “inactive”.

Regarding `O=C(O)c1ccc(S(=O)(=O)N2CCOCC2)o1`, the B-score result is “inactive”.

`CC(NC(=O)CCC(=O)N1CCN(S(=O)(=O)c2ccc(Cl)cc2)CC1)c1ccccc1` (centres undefined): the B-score entry was “inactive”.

Regarding `CCOc1ccccc1N1CCN(C(=O)c2ccc3[nH]c(C)c(C)c3c2)CC1`, the B-score result is “inactive”.

As to `CCC(C)(C)c1ccc(OCC(=O)N(C)C)c(C(C)(C)CC)c1`, the B-score result is “inactive”.

As to `CC(C)(C)n1nnnc1C(c1ccc(Cl)cc1)N1CCSCC1` (centres undefined), the B-score result was “inactive”.

Regarding `Cc1ccc(NC(=S)N(CCN2CCCCC2)Cc2ccco2)cc1C`, the B-score result was “inactive”.

For `COC(=O)c1ccc(CNC(=O)C2CCC(=O)N(Cc3ccccn3)C2)cc1` (centres undefined), the B-score result was “inactive”.

Consider `Cc1ccc2nc(Nc3ccccc3)cc(C)c2c1`, for which the B-score result is “inactive”.

On to `Cc1ccc(SCC(=O)NNC(=O)c2ccc(S(C)(=O)=O)cc2)cc1`, for which the B-score result was “inactive”.

In the case of `COc1ccc(OC)c(CNC(=O)Cn2nc(C)c3c(C)n(-c4ccc(C)cc4)nc3c2=O)c1`, the B-score result is “inactive”.

Consider `COc1ccc(NC(=O)CN(C)C(=O)c2ccc(NC3CC3)c([N+](=O)[O-])c2)cc1`, for which the B-score result is “inactive”.

With `COc1ccc(NC(=O)CN2C(=O)C(c3ccccc3)=NC23CCCCCC3)cc1OC`, the B-score entry was “inactive”.

In the case of `Cc1cc(-n2cnc(-c3cn(C)nc3C)n2)no1`, the B-score entry was “inactive”.

For the compound `CN(C)C(CNC(=O)c1cccc(S(=O)(=O)Nc2ccc(Br)cc2)c1)c1ccco1` (centres undefined), the B-score result is “inactive”.

Take `O=C(NCc1ccc(Cl)cc1)NCc1ccc(Cl)cc1`: the B-score entry was “inactive”.

As for `O=C(c1ccccc1F)N(Cc1ccccc1)Cc1ccccc1`, the B-score entry is “inactive”.

As to `CC(C)c1cc(C(=O)N/N=C/c2ccoc2)c(O)c(C(C)C)c1`, the B-score entry is “inactive”.

For `CCOC(=O)C1=NN(c2ccc(Cl)cc2)/C(=C/C2=NCCc3cc(OC)c(OC)cc32)S1`, the B-score was -5.5 (active).

For the compound `COc1ccc(C2C(C(C)=O)=C(O)C(=O)N2Cc2cccnc2)cc1` (centres undefined), the B-score result is “inactive”.

As for `Cc1cc2oc(=O)cc(CN3CCN(Cc4ccccc4)CC3)c2cc1C`, the B-score entry was “inactive”.

Take `CCN1CCN(c2nc(Nc3cc(OC)ccc3OC)nc(Nc3cc(OC)ccc3OC)n2)CC1`: the B-score is -5.02 (active).

Consider `O=C(Nc1ccccc1[N+](=O)[O-])C1C(c2ccccc2)=C1c1ccccc1`, for which the B-score result was “inactive”.

With `COc1cc([N+](=O)[O-])cc([N+](=O)[O-])c1NC(=O)N1CCOCC1`, the B-score entry is “inactive”.

Turning to `O=S(=O)(Nc1cccc(Oc2ccc(Cl)cc2)n1)c1ccc(F)cc1`, the B-score result was “inactive”.

As for `CCCCN=C(N)/C(C(=O)OCC)=C(\O)c1ccc(OC)cc1`, the B-score result was “inactive”.

As to `CCCCOc1ccc(CSC(=N)N)cc1[N+](=O)[O-]`, the B-score is -6.92 (active).

Turning to `COC(=O)c1ccc(OC(=O)c2cnccn2)cc1`, the B-score result is “inactive”.

Take `Cc1ccc(NC(=O)[C@H](Cc2ccccc2)NC(=O)C2CCNCC2)cc1`: the B-score entry is “inactive”.

Take `O=C(NN1C(=O)C2C3C=CC(C3)C2C1=O)c1ccco1` (centres undefined): the B-score result is “inactive”.

As for `O=C(O)CCCCCNc1ncnc2ccc(Br)cc12`, the B-score result is “inactive”.

In the case of `CCc1ccc(C(=O)NNC(=O)C2CCN(c3ncnc4sc(C)c(C)c34)CC2)cc1`, the B-score entry is “inactive”.

In the case of `COc1ccc([C@@H]2[C@@H]3C(=O)N(C(C)(C)C)C(=O)[C@@H]3[C@]3(Cc4ccccc4)C(=O)N(c4cccc(Br)c4)C(=O)N23)cc1`, the B-score result was “inactive”.

On to `COc1ccc(/C=C/C(=O)OCC(=O)NCc2cccs2)cc1OC`, for which the B-score entry is “inactive”.

Consider `CCCc1cc(=O)oc2c(C)c(OC(C)C(=O)NCC(O)c3ccccc3)ccc12` (centres undefined), for which the B-score result was “inactive”.

For the compound `COc1ccc2c(c1)C=CC1(O2)N(CCO)c2ccccc2C1(C)C` (centres undefined), the B-score result was “inactive”.

`O=C(Nc1ccc(Br)cc1F)C1CC(=O)N(C2CCCCC2)C1` (centres undefined): the B-score result was “inactive”.

Turning to `COc1ccccc1C(CNC(=O)c1cccc(NS(=O)(=O)c2ccc(Br)cc2)c1)N(C)C` (centres undefined), the B-score was -5.61 (active).

Consider `COc1ccc(C(=O)N2CCc3cc(OC)c(OC)cc3C2c2cccc([N+](=O)[O-])c2)cc1` (centres undefined), for which the B-score result is “inactive”.

In the case of `CCCCCCCCn1c2c(c(=N)c3c1CCC3)CCCC2`, the B-score is -6.1 (active).

As to `C[C@H](NC(=O)OC(C)(C)C)c1nnc(SCC(=O)Nc2ccc(Br)cc2)o1`, the B-score was -6.61 (active).

Regarding `O=C1N(c2ccc(Cl)cc2)C(c2ccc(Cl)cc2)N2CCCN12` (centres undefined), the B-score result is “inactive”.

As to `CCN(C(=O)COC(=O)c1ccc(COc2ccc3c(C)cc(=O)oc3c2)cc1)C1CCS(=O)(=O)C1` (centres undefined), the B-score result was “inactive”.

With `OCCC1CN(Cc2ccc3nsnc3c2)CCN1C1CCCCC1` (centres undefined), the B-score is -5.65 (active).

Regarding `CCCc1cc(=O)oc2c(C)c(OCC(=O)N3CCC(C(=O)O)CC3)ccc12`, the B-score result was “inactive”.

For `O=C(NNS(=O)(=O)c1ccccc1)c1cnn(-c2ccc(Cl)cc2)c1C(F)(F)F`, the B-score entry is “inactive”.

As to `O=S(=O)(c1ccc(F)cc1)N1CCN=C1SCc1cccc(F)c1`, the B-score result was “inactive”.

Take `Cc1onc(C(=O)NN)c1C(=O)N1CCN(C(c2ccccc2)c2ccccc2)CC1`: the B-score entry is “inactive”.

On to `CC(C)[C@@H]1COC(c2cccc(C3=N[C@H](C(C)C)CO3)c2)=N1`, for which the B-score entry is “inactive”.

Consider `COc1ccccc1CN1CCN(C(c2ccccc2)c2ccccc2)CC1`, for which the B-score entry is “inactive”.

As to `COc1c(C=O)c(CCN(C)C(=O)c2ccc(F)cc2)cc2c1OCO2`, the B-score result was “inactive”.

With `O=C(O)C(c1ccccc1)C1(O)CCCCC1` (centres undefined), the B-score entry was “inactive”.

`CCc1ccc(-c2cc(C(=O)NN3CCN(C)CC3)c3ccccc3n2)cc1`: the B-score was -5.25 (active).

Take `CC(=O)N1CCC(N(C(=O)Nc2ccc(Cl)cc2)C(C)C)CC1`: the B-score result is “inactive”.

On to `CN(C)CCOC(=O)C(c1ccccc1)C1(O)CCCC1` (centres undefined), for which the B-score is -7.55 (active).

For `CCc1ccc(NC(=O)CS(=O)CC(=O)N2CCN(c3ccccc3F)CC2)cc1` (centres undefined), the B-score entry was “inactive”.

For the compound `CC(=O)OC(COc1ccc(F)cc1)Cn1cnc2ccccc21` (centres undefined), the B-score entry is “inactive”.

For the compound `COc1ccnc(Oc2ccccc2)n1`, the B-score entry is “inactive”.

Take `COc1ccc(C(=O)NC2CCN(C(=O)Nc3ccc(F)cc3)CC2)cc1`: the B-score result was “inactive”.

Turning to `CCCC(=O)Nc1ccc(C(=O)NCCCn2ccnc2)cc1`, the B-score is -6.02 (active).

For the compound `CCN(CC)c1ccc2cc(C(N)=O)/c(=N\NC(=O)c3ccncc3)oc2c1`, the B-score is -7.68 (active).

As for `CCOc1ccc(C2c3[nH]c4ccccc4c3CCN2Cc2cccn2-c2ncccn2)cc1` (centres undefined), the B-score entry was “inactive”.

As for `CC(C)(C)c1cc(CN2CCN(CCC#N)CC2)cc(C(C)(C)C)c1O`, the B-score entry was “inactive”.

Consider `CC(C)C(c1nnnn1CCc1ccccc1)N1CCN(C(=O)c2ccco2)CC1` (centres undefined), for which the B-score is -6.03 (active).

With `COC(=O)c1cc(-c2cccs2)nc2ccccc12`, the B-score result was “inactive”.

As for `O=C(CN1CCOC1=O)N1CCCC(Nc2ccc(F)c(F)c2)C1` (centres undefined), the B-score result is “inactive”.

Consider `CS(=O)(=O)N1CCN(c2ccc(C(=O)NC3C4CC5CC(C4)CC3C5)cc2[N+](=O)[O-])CC1` (centres undefined), for which the B-score result is “inactive”.

Regarding `CCc1ccc(NC(=O)Cn2nc(C)c([N+](=O)[O-])c2C)cc1`, the B-score entry was “inactive”.

As to `C/C(=N\Nc1nc2ccccc2[nH]1)c1cccs1`, the B-score was -13.6 (active).

Regarding `OCCN1CCN(c2nnc(-c3ccccc3)c3ccccc23)CC1`, the B-score entry was “inactive”.

Consider `O=C(O)c1ccc(NC(=O)c2ccc(COc3ccc(Cl)cc3)o2)cc1`, for which the B-score was -5.87 (active).

Take `CC(=O)c1ccc(N2CCN(C(=O)C3CCN(S(=O)(=O)c4ccc5c(c4)CC(C)N5C(=O)C4CC4)CC3)CC2)cc1` (centres undefined): the B-score result is “inactive”.

Consider `CCOC(=O)N1CCN(C(=O)COc2ccc(Br)cc2)CC1`, for which the B-score result is “inactive”.

`CCCCN(C)CCCNC(=O)c1cc(-c2cccs2)nc2ccccc12`: the B-score is -6.6 (active).

As for `COc1ccc(C(=O)Nc2nc(-c3ccc(S(=O)(=O)N4CCOCC4)cc3)cs2)cc1`, the B-score result is “inactive”.

For the compound `CC(C)C(c1nnnn1C1CCCCC1)N1CCN(C(=O)c2ccco2)CC1` (centres undefined), the B-score result is “inactive”.

As for `O=C(C1CCN(S(=O)(=O)Cc2ccccc2)CC1)N1CCCc2ccccc21`, the B-score is -5.01 (active).

Take `Cc1ccccc1CSc1nnc(CCCCCNC(=O)OC(C)(C)C)o1`: the B-score result was “inactive”.

Take `Cc1c(CCO)sc[n+]1CC(=O)OC12CC3CC(CC(C3)C1)C2`: the B-score result was “inactive”.

In the case of `S=c1[nH]c2ccccc2c2ccccc12`, the B-score entry was “inactive”.

For the compound `CN(N)c1nc(N2CCCC2)nc(N2CCCC2)n1`, the B-score result was “inactive”.

Turning to `Cc1cc(OCC(=O)N(C)c2c(N)n(Cc3ccccc3)c(=O)[nH]c2=O)c(C(C)C)cc1Cl`, the B-score result is “inactive”.

Consider `COc1ccc(NC(=O)C2CCN(S(=O)(=O)c3ccc4[nH]c(=O)oc4c3)CC2)c(OC)c1`, for which the B-score result was “inactive”.

Regarding `Cc1cc(Nc2ccc(N3CCOCC3)cc2)c2cccc(C)c2n1`, the B-score was -7.55 (active).

Turning to `CCOc1ccccc1-c1cc(C(=O)N/N=C(\C)c2cccnc2)c2ccccc2n1`, the B-score entry is “inactive”.

Turning to `O=C(CNCc1ccco1)Nc1cc(S(=O)(=O)N2CCOCC2)ccc1N1CCCC1`, the B-score entry is “inactive”.

As to `O=C(NCCc1c[nH]c2ccccc12)C1CCN(Cc2ccc(Br)cc2)CC1`, the B-score is -5.11 (active).

With `O=C(CN(C(=O)CCC(=O)Nc1nccs1)c1ccc(F)cc1)NCc1ccc2c(c1)OCO2`, the B-score entry is “inactive”.

With `Cc1cc(NC(=O)CN2CCCCC2C)nc2c1c(=O)oc1ccccc12` (centres undefined), the B-score entry is “inactive”.

For `CN(CC(=O)Nc1ccc(N2CCOCC2)cc1)CC(=O)Nc1ccccc1[N+](=O)[O-]`, the B-score result is “inactive”.

With `Cn1c(=NC(=O)c2cnccn2)sc2ccccc21`, the B-score is -6.66 (active).

As for `Cc1nc(C(=O)NCc2ccccc2)sc1C1(C)CC(c2cccnc2)=NO1` (centres undefined), the B-score is -5.44 (active).

Turning to `CN(C)/C=C/C(=O)c1cnc2sccn2c1=O`, the B-score result was “inactive”.

In the case of `CCC(=O)N1CCCc2ccccc21`, the B-score entry was “inactive”.

As to `CCN1CCC2(CCN(Cc3cn[nH]c3-c3ccc(OC)c(F)c3)C2)C1` (centres undefined), the B-score entry was “inactive”.

As for `Cn1c(=O)n(C)c2cc(C(=O)Nc3ccc(Br)cc3)ccc21`, the B-score entry is “inactive”.

`Cc1cc(C)c(S(=O)(=O)NCCCN2CCOCC2)cc1Br`: the B-score entry was “inactive”.

Turning to `O=C(CN1CCN(Cc2ccccc2)CC1)NC(c1ccccc1)c1ccccc1`, the B-score result is “inactive”.

For the compound `CCOCCCNc1nc(-c2ccccc2)nc2ccccc12`, the B-score result was “inactive”.

Consider `Cc1nnc(C)n1/N=C/c1ccc(C(C)C)cc1`, for which the B-score entry was “inactive”.

On to `CC(C)c1ccc(NC2CCCN(C(=O)c3ccncc3)C2)cc1` (centres undefined), for which the B-score entry is “inactive”.

As to `N=c1c2c3c(sc2ncn1N)CCCCC3`, the B-score result is “inactive”.

Regarding `Cc1cccn2c(=O)c3cc(C(=O)NCCN4CCOCC4)c(=N)n(Cc4cccnc4)c3nc12`, the B-score result is “inactive”.
